TROY signal inh: blocks TROY-dependent signaling in reporter cells; Q293 LMP1-TROYcd NF-kB luciferase reporter, 4 h; inhibition, % at 10 µM; 360,000 tested, 0.98% active; AID 1347056;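 active means compounds whose plate-normalised and pattern-corrected inhibition of the luciferase reporter signal at the single screening dose is 50% or more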
EBV LMP1 NFkB: Epstein-Barr LMP1 NF-kappaB reporter inhibition | LMP1-induced NF-kappaB luciferase reporter cells, luminescence | inhibition, % at 12.5 µM | 350,000 tested, 0.69% active; in the data active means inhibition above about 41%;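 further: 0% = neutral control wells and 100% = reference inhibitor control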
TWEAK Fn14 block: TWEAK-Fn14 signaling inhibition. TWEAK-stimulated Fn14 reporter cells, luciferase luminescence, 8 h. inhibition, % at 10 µM. AID 1159606. 360,000 tested, 2% active; in the data active means inhibition above about 50%
TRPM1 prom inh: reduces MITF-dependent TRPM1 promoter luciferase signal; SK-MEL-5 TRPM1 promoter luciferase, 24 h; inhibition, % at 12.5 µM; 330,000 tested, 0.83% active; AID 488899;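 active means mean inhibition across replicates of 60% or more, whatever share of single replicates reaches that level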
Shn3 3UTR inh: Schnurri-3 reporter inhibition in Clone20 osteoblasts; Clone20 osteoblast Shn3 3'UTR firefly luciferase, 24 h; inhibition, % at 12.5 µM; 360,000 tested, 0.52% active;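 active means mean inhibition of at least 75% with every replicate also reaching 75%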;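 further: 0% = median of neutral control wells and 100% = pilot-screen positive control compound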
Peg3 promoter: inhibitors of Peg3 promoter; HeLa PEG-Prom luciferase reporter, luminescence, overnight; inhibition, % at 20 µM; 360,000 tested, 1.7% active; AID 588405;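 active means inhibition of at least 50% at 20 µM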
The depositor's hits bear a star; ! = not active in a repeat. A selection: hits, their analogues and other compounds. The true share with any hit is near 4.1%.

For CC1(C)OC(C(O)(c2ccccc2)c2ccccc2)[C@@H](C(O)(c2ccccc2)c2ccccc2)O1 (stereo partly specified) the results were TROY signal inh -1, EBV LMP1 NFkB -8, TWEAK Fn14 block 11, TRPM1 prom inh 7, Shn3 3UTR inh 28 and Peg3 promoter 64*.
Screening COCC1CCN(C(=O)c2ccc(OC3CCN(Cc4ccccn4)CC3)cc2)C1 (stereo unspecified) returned TROY signal inh 29, EBV LMP1 NFkB 1, TWEAK Fn14 block -1, TRPM1 prom inh 8, Shn3 3UTR inh -14 and Peg3 promoter 0.
Screening COc1ccc(C2SCCN2C(=S)Nc2cccc(Cl)c2)cc1 (stereo unspecified) returned TROY signal inh 9, EBV LMP1 NFkB 4, TWEAK Fn14 block 9, TRPM1 prom inh 2, Shn3 3UTR inh 26 and Peg3 promoter -1.
Cc1sc2ncnc(N3CCCCC3)c2c1C was read as TROY signal inh 15, EBV LMP1 NFkB 12, TWEAK Fn14 block -1, TRPM1 prom inh -8, Shn3 3UTR inh 34 and Peg3 promoter 18.
For O=C(N/N=C/c1ccc2c(c1)OCO2)c1ccc(NC(=O)c2ccc(F)cc2)cc1 the results were TROY signal inh 8, EBV LMP1 NFkB -11, TWEAK Fn14 block -8, TRPM1 prom inh -14, Shn3 3UTR inh 16 and Peg3 promoter 13.
For NC(CCc1ccccc1)c1csc(Nc2ccc(C(=O)c3ccccc3)cc2)n1 (stereo unspecified) the results were TROY signal inh 12, TWEAK Fn14 block -17, Shn3 3UTR inh 6 and Peg3 promoter 88*.
For COc1ccccc1CNC(=O)c1ccc(NC(=O)CC2SC(N3CCCC3)=NC2=O)cc1 (stereo unspecified) the results were TROY signal inh -17, EBV LMP1 NFkB -7, TWEAK Fn14 block 5, TRPM1 prom inh -5, Shn3 3UTR inh 6 and Peg3 promoter -3.
`O=C(COC(=O)/C=C/c1ccc(OC(F)F)cc1)Nc1ccc2[nH]c(=O)[nH]c2c1` gave TROY signal inh -12, EBV LMP1 NFkB -28, TWEAK Fn14 block -25, TRPM1 prom inh -10, Shn3 3UTR inh 97* and Peg3 promoter 18.
`O=C(NCc1ccc2c(c1)OCO2)c1cc(=O)[nH]c2ccccc12` gave TROY signal inh 4, EBV LMP1 NFkB -5, TWEAK Fn14 block 4, TRPM1 prom inh 32 and Peg3 promoter 5.
For O=C(CSc1nnc(Nc2ccccc2)s1)Nc1cccc(S(=O)(=O)N2CCCCC2)c1 the results were TROY signal inh -2, EBV LMP1 NFkB -3, TWEAK Fn14 block 51*, TRPM1 prom inh -6, Shn3 3UTR inh 3 and Peg3 promoter -49.
O=C(CNC(=O)c1ccco1)NCC(c1ccco1)N1CCCCC1 (stereo unspecified) was read as TROY signal inh -8, EBV LMP1 NFkB -1, TWEAK Fn14 block 20, TRPM1 prom inh -12, Shn3 3UTR inh 0 and Peg3 promoter -2.
`CCCc1cnc(NCCNCC(O)COc2ccc(Cl)c(Cl)c2)nc1` (stereo unspecified) gave TROY signal inh -33, EBV LMP1 NFkB -5, TWEAK Fn14 block -11, TRPM1 prom inh 40 and Peg3 promoter 107*.
Screening CN(C)/C=C/C(=O)c1ccc(N2CCN(c3ncc(C(F)(F)F)cc3Cl)CC2)cc1 returned TROY signal inh 0, EBV LMP1 NFkB 5, TWEAK Fn14 block 19, TRPM1 prom inh 26, Shn3 3UTR inh 78 and Peg3 promoter 73*.
For Oc1cccc2c(NC(=S)Nc3ccc(SC(F)F)cc3)cccc12 the results were TROY signal inh 64*, EBV LMP1 NFkB -3, TWEAK Fn14 block 60*, TRPM1 prom inh 43, Shn3 3UTR inh -20 and Peg3 promoter -155.
Screening Cc1ccc(OCCN2CCC2(C)C(=O)NCc2ccc(C(F)(F)F)cc2)cc1 (stereo unspecified) returned TROY signal inh 6, TWEAK Fn14 block -8, Shn3 3UTR inh 7 and Peg3 promoter 18.
COc1ccc(CCC(=O)NCCc2nc3ccccc3[nH]2)cc1 was read as TROY signal inh -20, EBV LMP1 NFkB -3, TWEAK Fn14 block 13, TRPM1 prom inh 3, Shn3 3UTR inh -11 and Peg3 promoter -1.
C#CC(=O)N(c1cccc(OC)c1)C(C(=O)NC1CCCC1)c1cccs1 (stereo unspecified) was read as TROY signal inh 28, EBV LMP1 NFkB 96*, TWEAK Fn14 block 55*, TRPM1 prom inh 107*, Shn3 3UTR inh 100* and Peg3 promoter 106*.
Screening Cc1ccc(NC(=O)c2ccc3c(c2)OCCO3)cc1C returned TROY signal inh 47, EBV LMP1 NFkB 29, TWEAK Fn14 block 85*, TRPM1 prom inh 7, Shn3 3UTR inh 0 and Peg3 promoter -10.

Screening data as filed in PubChem BioAssay.
